Laboratory results taken from PubChem BioAssay (NCI).
About 79,000 compounds went through this panel and 15% of them were active in at least one assay; those are over-represented in the sample as a whole. No stated cut-off is given here; in the data, active means growth inhibition above about 70%; inactive means the rest. Where a SMILES comes first, the peptide text is derived from it. [ ]: non-standard residue; d: D form. The star is where a group is joined. Cbz = O=C(OCc1ccccc1)*; Nva = CCC[CH](N)C(=O)O

What was measured:
[1] = NCI Yeast Anticancer Drug Screen. Data for the rad50 strain (AID 155);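 further: 0% = growth of vehicle-only cultures of the same strain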; conditions: S. cerevisiae rad50 strain growth inhibition; at 50.0 µM; stronger effect = higher value
In short: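 Yeast carrying a defined DNA repair defect were exposed to test compounds, and growth was compared with vehicle-treated controls to give percent inhibition.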

[2] = NCI Yeast Anticancer Drug Screen. Data for the mec2-1 strain (AID 157); conditions: S. cerevisiae mec2-1 strain, at 50.0 µM, stronger effect = higher value
In short: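 Mutant yeast (mec2-1) grown with compound; growth inhibition relative to vehicle control reported.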

[3] = NCI Yeast Anticancer Drug Screen. Data for the sgs1 mgt1 strain (AID 161);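 further: 0% = growth of cultures given vehicle only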; conditions: S. cerevisiae sgs1 mgt1 strain, at 50.0 µM, stronger effect = higher value
In short: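 This yeast growth screen uses a strain with defined DNA-repair lesions; compound-treated growth is compared with vehicle-treated growth.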

[4] = NCI Yeast Anticancer Drug Screen. Data for the cln2 rad14 strain (AID 165);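 further: 0% = growth equal to vehicle treated cultures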; conditions: S. cerevisiae cln2 rad14 strain, at 50.0 µM, stronger effect = higher value
In short: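 Readout is yeast growth inhibition versus vehicle-treated controls, using a strain with cln2 and rad14 alterations exposed to compound.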

[5] = NCI Yeast Anticancer Drug Screen. Data for the bub3 strain (AID 167); conditions: S. cerevisiae bub3 mutant strain, at 50.0 µM, stronger effect = higher value
In short: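 Compounds were applied to a genetically altered yeast strain carrying a cell-cycle control defect. Growth inhibition was scored against vehicle-treated controls.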

[6] = NCI Yeast Anticancer Drug Screen. Data for the mlh1 rad18 strain (AID 175); conditions: S. cerevisiae mlh1 rad18 strain growth inhibition; at 50.0 µM; stronger effect = higher value
In short: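 Genetically defined yeast (DNA repair-deficient) exposed to compounds; growth inhibition determined relative to vehicle.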

Measured: growth inhibition

Clc1ccc(-c2ncc(-c3ccccc3)o2)c(Cl)c1
inactive: [1] 9.35% | [2] -3.4% | [3] 5.65% | [4] -39.9% | [5] 9.2% | [6] 23.2%

COc1ccc2c(c1)c1c3c(ccc4ncn2c43)N(CCN(C)C)CCN=1
inactive: [1] -27.1% | [2] -26.1% | [3] -9.25% | [4] -6.3% | [5] 1.4% | [6] -37.6%

O=C(O)CCc1c[nH]c2ccccc12
inactive: [1] 10.2% | [2] 1.15% | [3] 31.8% | [4] -55.4% | [5] -7.95% | [6] 18.5%

CC(C)CCC[C@@H](C)[C@H]1CC[C@H]2[C@@H]3CC=C4C[C@@H](Cl)CC[C@]4(C)[C@H]3CC[C@]12C
inactive: [1] -3.75% | [2] -13.8% | [3] -20% | [4] -2.8% | [5] -8.9% | [6] -0.35%

O=C(Nc1ccc(Cl)c(Cl)c1)C1C(=O)N(c2ccc(Cl)c(Cl)c2)C(=O)/C1=N\O (stereo not given)
inactive: [1] 24.4% | [2] -4.3% | [3] 11.2% | [4] 16.9% | [5] -3.3% | [6] 22.8%

O=C1c2ccccc2C(=O)N1CCS(=O)(=O)CCS(=O)(=O)CCN1C(=O)c2ccccc2C1=O
inactive: [1] -0.1% | [2] 4.95% | [3] -14.9% | [4] -37.5% | [5] -0.95% | [6] 4.5%

CC(=O)Oc1cc(O)oc(=O)c1
inactive: [1] 33% | [2] -14.8% | [3] 21.1% | [4] 19.3% | [5] 11.3% | [6] 13.1%

COC(=O)C1(CC(=O)c2cc(Cl)ccc2Cl)NC(=S)NC(=O)C1C#N (stereo not given)
inactive: [1] 19.9% | [2] -9.1% | [3] -8.15% | [4] 30.5% | [5] -6.75% | [6] 2.1%

COc1cccc(C(=O)CCN(C)C)c1
inactive: [1] 33.4% | [2] 0.35% | [3] -2.8% | [4] 12.1% | [5] 18.1% | [6] 28.1%

Cc1cccc2c(NCCC[N+](C)(C)[O-])c3c([N+](=O)[O-])ccc(C)c3nc12
inactive: [1] 54.1% | [2] -14.3% | [3] 43.8% | [4] 2.8% | [5] -3.1% | [6] 43%

CC1OC(c2ccc(Cl)cc2)OC1C (stereo not given)
inactive: [1] 16.4% | [2] 20.9% | [3] 10.9% | [4] -31.6% | [5] -5.7% | [6] 10.7%

C=CC12c3c4cc(OC)cc3OC1C(O)CCC2CC4 (stereo not given)
inactive: [1] -8.05% | [2] 8.85% | [3] -6.2% | [4] 9.85% | [5] 4.5% | [6] 5.65%

CCN(CC)CCCNc1c2c(nc3c(OC)cccc13)CCCC2
inactive: [1] -38.4% | [2] 10.7% | [3] -6.7% | [4] -41.6% | [5] 5.95% | [6] -2.45%

CCC/C=N/NC(=O)c1ccc(OC)cc1
inactive: [1] -2.45% | [2] -15.8% | [3] -6.85% | [4] -46.9% | [5] 5.85% | [6] -4.7%

CC(=O)[C@H]1CC[C@@H]2[C@]1(C)CC1OC13[C@@]21C=C[C@@]2(CC(=O)CC[C@]32C)C2C(=O)OC(=O)C21 (stereo not given in full)
inactive: [1] 17.6% | [2] 4.45% | [3] 40.8% | [4] 18.5% | [5] 3.95% | [6] 22.9%

[O-][N+](=Nc1ccc(Sc2ccccc2)cc1)c1ccc(Sc2ccccc2)cc1
inactive: [1] -4.65% | [2] 2.3% | [3] 19% | [4] -17% | [5] 21.9% | [6] 28.1%

O=[N+]([O-])c1ccc(Oc2ccc(Cl)cc2)cc1
inactive: [1] 16.9% | [2] -11.8% | [3] 14.6% | [4] 2.1% | [5] -18.9% | [6] 21.8%

CCCC(NC(=O)OCc1ccccc1)C(=O)NC(CCSC)C(=O)O (stereo not given) (Cbz-[Nva]-Met-OH; configuration not given here)
inactive: [1] -54.6% | [2] -1.6% | [3] -4.65% | [4] 11.5% | [5] -0.85% | [6] -5.95%

COc1ccc2[nH]c3c4c(c5cc(C(C)(C)C)ccc5c3c2c1)C(=O)N(c1ccccc1)C4=O
inactive: [1] -12.8% | [2] -13.3% | [3] 3.1% | [4] 16.7% | [5] -14.2% | [6] -8.7%

Cc1cc(C)c(/C=C/c2c(C)cc(C)cc2C)c(C)c1
inactive: [1] 9.25% | [2] -12.9% | [3] 4.2% | [4] -26.4% | [5] -4.45% | [6] -0.5%
